Experimental data: PubChem BioAssay AID720646 (Broad Institute, 2013)
About 25 (2%) of roughly 1,000 compounds were called active. Only a sample is shown. A number with no mark means an inactive call.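 The calls were made as follows: active = fitted rise in melting shift crosses a set limit at or below the top valid dose tested; inconclusive = flat fit at mid-level activity, or a poor quality fit; inactive = the rest.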

molecular target: Fibroblast growth factor 22 (Homo sapiens) (UniProt Q9HCT0); test: binders of human FGF22 protein, dose response, FGF22 synaptogenesis inhibitor project, biophysical, thermal shift, cherry-pick retest (AID 720646); details: recombinant FGF22 thermal shift, SYPRO orange fluorescence; series mostly up to 38 µM; thermal shift activity: at the top concentration
Sequence (Q9HCT0 whole entry, looked up): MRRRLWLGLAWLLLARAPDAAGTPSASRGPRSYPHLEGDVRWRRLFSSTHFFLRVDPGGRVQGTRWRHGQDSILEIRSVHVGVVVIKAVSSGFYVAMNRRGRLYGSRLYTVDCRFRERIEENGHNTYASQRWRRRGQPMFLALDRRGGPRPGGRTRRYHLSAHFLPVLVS

SMILES | thermal shift activity
NS(=O)(=O)c1cccc(NC(=O)COC(=O)c2cc([N+](=O)[O-])ccc2N2CCCC2)c1 | -0.13 °C (ΔTm)
COc1ccccc1NC(=O)N1[C@H](C#N)[C@H](c2ccccc2)[C@H]1CO | 0.093 °C (ΔTm) [at 42 µM]
OC[C@H]1[C@H](c2ccc(-c3cccnc3)cc2)[C@H]2CN(Cc3ccccn3)CCCCN21 | -0.103 °C (ΔTm)
O=C(Nc1nnc(-c2ccccc2F)s1)c1ccccc1F | 0 °C (ΔTm)
C[C@H]1CN([C@@H](C)CO)C(=O)Cc2cc(NC(=O)Cc3cn(C)c4ccccc34)ccc2O[C@@H]1CN(C)Cc1ccccc1 | 0.039 °C (ΔTm) [at 42 µM]
CC(C)NC(=O)N(C)C[C@@H]1Oc2c(NC(=O)c3nc4ccccc4s3)cccc2C(=O)N([C@H](C)CO)C[C@H]1C | 0.02 °C (ΔTm) [at 42 µM]
O=C(C[C@H]1CC[C@H]2[C@@H](COC[C@H](O)CN2S(=O)(=O)c2cccc(Cl)c2)O1)Nc1ccccc1 | 0.156 °C (ΔTm) [at 42 µM]
COc1ccc(-c2ccc([C@H]3[C@H]4CN(C(=O)c5ccc6c(c5)OCO6)CCCCN4[C@H]3CO)cc2)cc1 | 0.291 °C (ΔTm) [at 42 µM]
O=C(N/N=C/c1c[nH]c2ccccc12)c1cc2ccccc2o1 | -0.119 °C (ΔTm)
COc1cc([N+](=O)[O-])ccc1NC(=O)CN1CCCC1 | -0.034 °C (ΔTm)
COCC(=O)Nc1ccc2c(c1)OC[C@H](C)N(C)C[C@@H](C)[C@@H](OC)CN(C)C2=O | 0.077 °C (ΔTm) [at 42 µM]
Cc1ccc(S(=O)(=O)NCCC(=O)Nc2ccc(C)c(Cl)c2)cc1C | 0.145 °C (ΔTm)
COc1ccc(-c2cc(=O)oc3cc(OCC(=O)N[C@@H](Cc4c[nH]c5ccccc45)C(=O)O)ccc23)cc1 | 0.161 °C (ΔTm)
C[C@H]1CN([C@@H](C)CO)S(=O)(=O)c2ccc(C3=CCCC3)cc2O[C@H]1CN(C)C(=O)Nc1ccc2c(c1)OCO2 | 0.148 °C (ΔTm) [at 42 µM]
O=C(C[C@H]1C[C@@H]2c3cc(NC(=O)Nc4ccc(C(F)(F)F)cc4)ccc3O[C@@H]2[C@@H](CO)O1)NCC1CC1 | -0.054 °C (ΔTm) [at 10 µM]
CC(C)(C)N1C(=O)c2c(C(=O)OCc3ccccc3)[nH]c(-c3ccccc3)c2C1=O | 0.1 °C (ΔTm)
Cc1ccc(S(=O)(=O)Nc2nc3ccccc3s2)cc1[N+](=O)[O-] | -0.171 °C (ΔTm)
O=C(N/N=C/c1ccc(Cl)c(Cl)c1)c1ccc2nc[nH]c2c1 | 0.006 °C (ΔTm)
O=C(COc1ccc([N+](=O)[O-])cc1)Nc1cccc(C(=O)Nc2ccccc2C(=O)O)c1 | 0.358 °C (ΔTm)
O=C(NCCc1c[nH]c2ccccc12)C(=O)NCC1CCCO1 (stereo unspecified) | -0.166 °C (ΔTm)
Cc1ccc(NC(=O)O/N=C/c2cccc([N+](=O)[O-])c2)cc1 | -0.042 °C (ΔTm)
Cc1ccc(S(=O)(=O)N(C)C[C@@H]2Oc3cc(C4=CCCC4)ccc3S(=O)(=O)N([C@@H](C)CO)C[C@@H]2C)cc1 | 0.058 °C (ΔTm) [at 42 µM]
CCn1ccnc1CN(C)C(=O)c1ccc2nc(Cc3ccc(OC)cc3)oc2c1 | 0.081 °C (ΔTm)
C[C@@H]1CCCCO[C@@H](CN(C)Cc2ccncc2)[C@H](C)CN([C@H](C)CO)C(=O)c2cc(NC(=O)Cc3ccccc3)ccc2O1 | 0.059 °C (ΔTm)
C[C@@H]1CN([C@H](C)CO)S(=O)(=O)c2ccc(-c3ccncc3)cc2O[C@@H]1CN(C)C(=O)Nc1ccc(C(F)(F)F)cc1 | -0.536 °C (ΔTm)
CC(C)NC(=O)N1C[C@@H]2[C@H](c3ccccc31)[C@H](CO)N2C(=O)c1ccccn1 | 0.17 °C (ΔTm) [at 42 µM]
